A short description of test [1]: A CellTox Green Cytotoxicity Assay to monitor cytotoxicity in HEK293 cells - 32 hour (AID 1224881). Also: nearly all actives have a fitted effect of over 40% in size. The essentials: (§1)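 Fluorescence from a DNA-binding dye excluded by viable cells was measured repeatedly in the same HEK293 wells (600 cells/well) during continuous compound exposure at 37 C. Each assay gives one read point: 0, 8, 16, 24, 32 or 40 h.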
A short description of test [2]: A CellTox Green Cytotoxicity Assay to monitor cytotoxicity in HepG2 cells - 0 hour (AID 1224882). Also: nearly all actives have a fitted effect of over 35% in size. Summed up: (§2)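 Real-time cytotoxicity: fluorescence of a cell-impermeant cyanine dye binding DNA of dead HepG2 cells, measured repeatedly (0–40 h) during compound exposure at 37 C. Cells seeded 600/well with reagent, dosed after 5 h.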
Test [3] can be described thus: A CellTox Green Cytotoxicity Assay to monitor cytotoxicity in HepG2 cells - 32 hour (AID 1224883). Also: nearly all actives have a fitted effect of over 50% in size. Also: potency is read from the fitted curve at half-maximal effect. The essentials:
as §2

Test [4] is described as follows: A CellTox Green Cytotoxicity Assay to monitor cytotoxicity in HEK293 cells - 8 hour (AID 1224884). Also: nearly all actives have a fitted effect of over 35% in size. The essentials:
as §1

A short description of test [5]: qHTS RealTime-Glo MT Cell Viability Assay in HEK293 cells - 24 hour (AID 1224886). Also: nearly all actives have a fitted effect of over 50% in size. Also: potency is read from the fitted curve at half-maximal effect. The essentials:
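Cells + reagent dispensed (600 cells/well, HEK293) → 5 h at 37 C/5% CO2 → 23 nL compound in DMSO pinned → 40 h at 37 C → luminescence read at 0, 8, 16, 24, 32, 40 h.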
In general terms: Quantitative high-throughput screening tests each substance at several concentrations.

The nature of test [6]: qHTS RealTime-Glo MT Cell Viability Assay in HEK293 cells - 8 hour (AID 1224887). Also: top concentration of the series differs between compounds; nearly all actives have a fitted effect of over 50% in size. Summed up:
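Luminescence, which tracks viable cell number through reduction of the prosubstrate to a NanoLuc substrate, was read over continuous 37 C culture. Cells (600/well) were premixed with reagent and rested 5 h before 23 nL of compound in DMSO was pinned.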

Test [7] is described as follows: A CellTox Green Cytotoxicity Assay to monitor cytotoxicity in HEK293 cells - 16 hour (AID 1224888). Also: nearly all actives have a fitted effect of over 35% in size. Summed up:
as §1

A short description of test [8]: qHTS RealTime-Glo MT Cell Viability Assay in HepG2 cells - 0 hour (AID 1224889). Also: nearly all actives have a fitted effect of over 50% in size. Also: potency is read from the fitted curve at half-maximal effect. Summed up: (§3)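 Real-time, nonlytic viability: 600 HepG2 cells/well mixed with NanoLuc enzyme plus prosubstrate; 5 h settle, compound (DMSO) added by pintool; luminescence monitored over 40 h at 37 C.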
The nature of test [9]: qHTS assay to identify small molecule antagonists of the estrogen receptor alpha (ER-alpha) signaling pathway using the BG1 cell line in the presence of 0.1 nM 17-beta-estradiol - cell viability counter screen (AID 1259241). Also: nearly all actives have a fitted effect of over 40% in size. The essentials: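 Estradiol-stimulated (0.1 nM) VM7Luc4E2 cells exposed to compounds 22 hr; viability measured by fluorescence of cleaved CellTiter-Fluor substrate after 30 min.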

Test [10] in a line: qHTS assay to identify small molecule antagonists of the androgen receptor (AR) signaling pathway using the MDA cell line in the presence of 0.5 nM R1881 - cell viability counter screen (AID 1259242). Also: nearly all actives have a fitted effect of over 45% in size. The essentials: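 Live-cell protease activity was measured by CellTiter-Fluor fluorescence after 30 min. Before that, MDA-kb2 MMTV-luciferase cells had 16 hr at 37C without CO2, exposed to test compounds and 0.5 nM R1881 final.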

In test [11] the target is Estrogen receptor (Homo sapiens) (UniProt P03372). The test is described as follows: qHTS assay to identify small molecule antagonists of the estrogen receptor alpha (ER-alpha) signaling pathway using the BG1 cell line in the presence of 0.1 nM 17-beta-estradiol (AID 1259244). Also: nearly all actives have a fitted effect of over 50% in size. Also: potency is read from the fitted curve at half-maximal effect. Summed up:
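Luciferase luminescence (ONE-Glo, 30 min at room temperature) was read after 22 hr at 37C exposure to compounds plus 17beta-estradiol at 0.1 nM final. Cells were VM7Luc4E2 with endogenous ER-alpha and an ERE-driven luciferase, pre-cultured 5 days in hormone-depleted medium.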

Test [12] is described as follows: qHTS assay to identify small molecule HDAC inhibitors (AID 1259364). Also: top concentration of the series differs between compounds; nearly all actives have a fitted effect of over 45% in size. Summed up:
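Luminescence read after 30 min room-temperature HDAC-Glo incubation measures cellular class I/II HDAC activity. Compounds were applied for 2 hr at 37 C to HCT-116 wild-type cells seeded the day before.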

The nature of test [13]: qHTS assay to identify small molecule HDAC inhibitors - cell viability counter screen (AID 1259365). Summed up:
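After overnight seeding at 1,500 cells per well, wild-type HCT-116 cultures took up compounds in DMSO for 2hr at 37 C. Viable cell content came from luminescence with CellTiter-Glo.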

Test [14] can be described thus: qHTS assay to identify small molecule antagonists of the sonic hedgehog signaling (Shh) pathway - cell viability counter screen (AID 1259367). Also: nearly all actives have a fitted effect of over 55% in size. Summed up: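 CellTiter-Fluor signal in conditioned medium-stimulated 3T3 Gli1-Luc cells, 23 hr compound exposure, 37C.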
The nature of test [15]: qHTS assay to identify small molecule agonists of the sonic hedgehog signaling (Shh) pathway (AID 1259368; calls by dose curve;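 also: NIH/3T3-derived 3T3Gli1-Luc cells carrying a stable Gli1-driven firefly luciferase reporter; series mostly up to about 92 µM; nearly all actives have a fitted effect of over 15% in size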). Summed up:
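Luminescence was read after 30 min at room temperature with luciferase reagent. Before that, 3T3Gli1-Luc cells (NIH/3T3 clone, stable Gli1-Luc reporter; 2,000/well) were exposed to compounds for 24 hr at 37C, 5% CO2, compounds being added 4 hr post-plating.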

Test [16] in a line: qHTS assay to identify small molecule agonists of the sonic hedgehog signaling (Shh) pathway - cell viability counter screen (AID 1259366). Also: nearly all actives have a fitted effect of over 50% in size. Summed up:
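Same-well cytotoxicity read. Gli1-Luc reporter 3T3 cells; compounds 24hr, 37C/5% CO2; CellTiter-Fluor fluorescence.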

Test [17] can be described thus: qHTS RealTime-Glo MT Cell Viability Assay in HepG2 cells - 16 hour (AID 1224885). Also: nearly all actives have a fitted effect of over 50% in size. The essentials: as §3
The nature of test [18]: A CellTox Green Cytotoxicity Assay to monitor cytotoxicity in HepG2 cells - 8 hour (AID 1224890). Also: nearly all actives have a fitted effect of over 45% in size. Also: potency is read from the fitted curve at half-maximal effect. Summed up: as §2
A short description of test [19]: qHTS assay to identify small molecule phospholipidosis (PLD) inducers (AID 1259344; active = well fitted curve in the direction sought with a large enough effect; an effect the other way counts as inactive or inconclusive). The essentials: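 Accumulated phospholipid, stained red by LipidTOX during 24 h compound treatment of HepG2 cells at 37 C, is quantified from images as pit number and intensity, normalised per cell using Hoechst-stained nuclei.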
Test [20] deals with Androgen receptor (Homo sapiens) (UniProt P10275). Briefly: qHTS assay to identify small molecule antagonists of the androgen receptor (AR) signaling pathway using the MDA cell line in the presence of 0.5 nM R1881 (AID 1259243). Also: nearly all actives have a fitted effect of over 50% in size. Summed up:
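Luminescent reporter readout (ONE-Glo, 30 min, room temperature) after 16 hr co-treatment of MDA-kb2 cells with test compounds and 0.5 nM R1881 final, at 37C without CO2. The MMTV-driven luciferase responds to both AR and GR.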

Several values for one entry are separate records, joined by “and”; a condition that tells them apart may be missing. Identical values can stand only once. Records with an inconclusive call do not appear. Some compounds were tested as several samples or in several runs, with calls that do not always agree. Activity calls are given as the source filed them. Unless noted, calls follow the shape of the dose curve; as a rule, active = well fitted curve in the direction sought with a large enough effect in the repeat runs; inconclusive = weak or mixed curves; inactive = no such curve, though single readings can be large; an effect the other way counts as inactive or inconclusive.

Estrogen receptor (Homo sapiens), sequence (P03372 whole entry, looked up): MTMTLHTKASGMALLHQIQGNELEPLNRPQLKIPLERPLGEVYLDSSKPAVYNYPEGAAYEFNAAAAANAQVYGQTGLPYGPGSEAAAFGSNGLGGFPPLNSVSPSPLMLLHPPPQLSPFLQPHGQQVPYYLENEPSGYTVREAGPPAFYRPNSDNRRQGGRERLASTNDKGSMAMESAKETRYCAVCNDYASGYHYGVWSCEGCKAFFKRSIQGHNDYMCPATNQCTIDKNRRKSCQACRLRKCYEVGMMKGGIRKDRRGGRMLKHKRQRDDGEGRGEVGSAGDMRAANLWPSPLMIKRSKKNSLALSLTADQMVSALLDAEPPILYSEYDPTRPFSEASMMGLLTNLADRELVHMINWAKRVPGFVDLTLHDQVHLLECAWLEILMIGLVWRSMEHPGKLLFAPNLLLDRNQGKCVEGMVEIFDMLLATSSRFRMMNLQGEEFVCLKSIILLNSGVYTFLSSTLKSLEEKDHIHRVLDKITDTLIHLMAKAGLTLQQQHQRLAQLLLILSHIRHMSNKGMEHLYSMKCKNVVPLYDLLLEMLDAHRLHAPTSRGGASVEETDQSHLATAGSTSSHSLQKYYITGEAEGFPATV
Androgen receptor (Homo sapiens), sequence (P10275 whole entry, looked up): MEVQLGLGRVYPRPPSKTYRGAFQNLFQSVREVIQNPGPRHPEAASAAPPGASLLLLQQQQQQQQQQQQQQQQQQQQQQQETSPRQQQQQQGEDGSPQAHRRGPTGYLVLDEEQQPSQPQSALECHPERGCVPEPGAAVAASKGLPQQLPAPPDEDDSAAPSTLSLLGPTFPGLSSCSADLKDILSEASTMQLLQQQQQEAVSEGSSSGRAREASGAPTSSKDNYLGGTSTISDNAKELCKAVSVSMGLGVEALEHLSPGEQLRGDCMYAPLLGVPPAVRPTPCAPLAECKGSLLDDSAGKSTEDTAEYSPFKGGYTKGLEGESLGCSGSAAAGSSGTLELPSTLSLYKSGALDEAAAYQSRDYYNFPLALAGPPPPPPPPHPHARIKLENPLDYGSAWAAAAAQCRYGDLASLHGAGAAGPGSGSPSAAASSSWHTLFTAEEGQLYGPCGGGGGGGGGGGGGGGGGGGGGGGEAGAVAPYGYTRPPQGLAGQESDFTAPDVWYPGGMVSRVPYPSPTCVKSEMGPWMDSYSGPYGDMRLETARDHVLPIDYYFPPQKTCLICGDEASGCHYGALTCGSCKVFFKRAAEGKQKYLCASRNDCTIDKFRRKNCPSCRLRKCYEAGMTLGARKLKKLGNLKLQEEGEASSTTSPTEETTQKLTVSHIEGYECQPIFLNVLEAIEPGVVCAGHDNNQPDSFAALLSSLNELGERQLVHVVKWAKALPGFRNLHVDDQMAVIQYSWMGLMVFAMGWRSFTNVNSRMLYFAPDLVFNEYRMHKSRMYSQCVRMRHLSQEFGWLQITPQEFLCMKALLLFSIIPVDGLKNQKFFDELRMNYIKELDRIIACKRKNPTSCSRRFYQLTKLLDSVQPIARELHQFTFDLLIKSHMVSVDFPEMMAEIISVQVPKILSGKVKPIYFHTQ

Take `CCN(CC)C(=O)C(C)Oc1cccc2ccccc12` (configuration not stated): the Potency entry in test [1], in test [2], in test [3], in test [4], in [5] and in test [6] was “inactive” each time. Besides, the Potency result in test [7], in test [9], in [10], in [12], in test [13] and in test [14] was “inactive” throughout. In test [15], the Potency result is “inactive”. In addition, the Potency in [8] was 43.6 µM (active); in test [11], 61.1 µM (active).
On to `CS(=O)(=O)NC(=O)c1cc(Oc2ccc(C(F)(F)F)cc2Cl)ccc1[N+](=O)[O-]`, for which the Potency result in test [1], in test [2], in [3], in [4], in test [5] and in test [6] was “inactive” each time. The Potency entry in test [7], in [8], in test [9], in test [10], in [12] and in test [13] was “inactive” throughout. Besides, the Potency result in test [16], in test [14] and in test [15] was “inactive” each time.
Regarding `Cl`, the Potency result in test [1], in test [2], in [3], in [4], in test [5] and in [6] was “inactive” each time. Also, the Potency entry in test [7], in test [8], in test [9], in test [10], in test [12] and in [16] was “inactive” in each case. In addition, the Potency entry in test [14] was “inactive”.
`c1ccc(C2CO2)cc1` (configuration not stated): the Potency result in test [1], in [2], in test [3], in [17], in test [5] and in test [6] was “inactive” throughout. In addition, the Potency result in [7], in test [8], in test [18], in [9], in test [10] and in test [12] was “inactive” in each case. The Potency result in test [13], in test [16], in [14] and in test [15] was “inactive” each time.
On to `CN(C)P(=O)(N(C)C)N(C)C`, for which the Potency result in [1], in [2], in test [3], in [4], in test [5] and in [6] was “inactive” each time. Moreover, the Potency result in [7], in [8], in [18], in [9], in [11] and in [12] was “inactive” throughout. Besides, the Potency result in [13], in test [16] and in test [14] was “inactive” throughout.
For `Cc1ccc(N=CN(C)C=Nc2ccc(C)cc2C)c(C)c1`, the Potency result in test [1], in [2], in [4], in test [6], in test [7] and in [8] was “inactive” throughout. The Potency entry in test [9], in [11], in [12], in [16], in [14] and in test [15] was “inactive” in each case. Besides, the Potency in test [3] was 43.6 µM (active) and inactive; in [5] it was 39.1 µM (active) and 38.9 µM (active) and inactive. For the same compound, the outcome in [19] was inactive.
Consider `O=NN(c1ccccc1)c1ccccc1`, for which the Potency entry in [1], in [2], in test [3], in test [4], in test [5] and in [6] was “inactive” throughout. Further, the Potency entry in test [7], in test [8], in test [18], in [9], in test [10] and in test [11] was “inactive” each time. The Potency entry in test [12], in test [16] and in test [14] was “inactive” in each case.
As to `O=C(O)c1nn(Cc2ccc(Cl)cc2Cl)c2ccccc12`, the Potency entry in test [1], in test [2], in test [4], in test [5], in test [6] and in [7] was “inactive” throughout. For the same compound, the Potency entry in test [8], in test [9], in test [20], in test [11], in test [12] and in [13] was “inactive” each time. Besides, the Potency result in test [16], in [14] and in test [15] was “inactive” each time. The Potency entry was “inactive and 95.2 nM (active)” in test [3]; “inactive and 95.2 nM (active)” in test [18]. Moreover, the call in test [19] was inactive.

These data come from PubChem BioAssay (Tox21).
